From PubChem
Hits are enriched below; roughly 2% of the tested compounds scored in any of these assays.
eIF4E 4G PPI: eIF4E–eIF4G protein interaction inhibitors, primary screen, biochemical, uHTS, TR-FRET, eIF4GI fragment | Eukaryotic translation initiation factor 4E (Mus musculus) + Eukaryotic translation … | TR-FRET eIF4E-eIF4GI(517-606) binding, 2 h | inhibition, % at 21.7 µM | hit rate 0.37% among 220,000;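 active means inhibition above about 30%, limit read from the data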;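 further: 0% = full FRET control wells and 100% = background wells lacking eIF4GI fragment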
Insulin prom inh: inhibitors of insulin promoter-driven GFP, primary screen, imaging, TRM-6 cells (human fetal islet line), eGFP reporter, cell count | inhibition, % at 2 µM | reporter expression induced with tamoxifen | hit rate 0.9% among 130,000;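 active means inhibition above the mean plus 3 SD, with well images judged a real hit on visual review, cut at about 60% in these data, passing the limit was not always enough; inconclusive means inhibition over the cutoff but images rejected on review; inactive means inhibition not above the cutoff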
PERK inh: block of dimerizer-induced PERK translation repression, primary screen, PERK inhibitor project, CHO PERK-DD cells, SEAP luminescence, HTS; CHO PERK-DD fusion, SEAP luminescence translation reporter; inhibition, % at 5.6 µM; hit rate 0.17% among 220,000;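 active means inhibition above the mean inhibition of all tested compounds plus 3 SD, set separately per screening campaign, cut at about 2.9% in these data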;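 further: PERK kinase domain activated by AP20187 dimerizer at 100 nM; 0% = DMSO with dimerizer and 100% = rapamycin at 8.4 µM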
Ins promoter up: insulin promoter activators in MIN6 cells, imaging, high-content screening, mouse beta cells | MIN6 insulin promoter-GFP reporter; active compounds read high | z-score at 5 µM | hit rate 0.3% among 190,000 | AID 1625, 2009;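 active means z-score above 3 at 5 µM with at least 500 cells counted in the well; inconclusive means wells under 500 cells, flagged as cytotoxic or low count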
Autophagy mod: autophagy modulators in MEF cells, primary screen, imaging, high-content, MEF GFP-LC3; calls only at 10 µM (by protocol); MEF GFP-LC3 puncta imaging; test concentration mostly 10 µM; hit rate 0.98% among 190,000; AID 463193, 2010;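 active means percentage of spot-positive cells more than 3 SD above its plate mean, without a fluorescence outlier flag or 80% toxicity; inconclusive means no clear call, values can overlap the other calls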;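 further: spot-positive cell cutoff set from DMSO-treated cells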
Active calls of the source: *; i = inactive; ? = inconclusive; · = no result shown; + = active, no number; [ ] = remark or other dose.

SMILES	eIF4E 4G PPI	Insulin prom inh	PERK inh	Ins promoter up	Autophagy mod
Cc1nn(-c2ccccc2)c(C)c1C(=O)OCC(=O)N1CC(=O)Nc2ccccc21	-6	93*	-2	-0.05	i
Cc1ccc(CNCCC2=CCCCC2)cc1	-17	-37	0	-0.57	i
Cc1ccc(-n2c(=O)c3cc4c(=O)n(-c5ccc(C)c(C)c5)c(=O)c4c(C(=O)c4ccc(C(=O)O)cc4)c3c2=O)cc1C	64*	·	0	0.56	·
CCOC(=O)c1cc(N)cc([N+](=O)[O-])c1	7	-27	1	0.15	i
N#C/C(=C\C=C\c1ccccc1)c1nc(-c2ccc3c(c2)OCO3)cs1	-7	-18	1	0.42	+
CCCCc1ccc(NC(=O)C(C)CC)cc1 (centres undefined)	-3	11	1	-0.62	i
COC(=O)c1sccc1NC(=O)/C=C\c1ccc(Cl)cc1Cl	1	28	0	2.2	+
Cc1oc2c(c1C(=O)c1ccc(Cl)cc1)C(=O)C(=O)c1ccccc1-2	4	13	1	0.05	i
O=[N+]([O-])/C(C(Cl)=C(Cl)Cl)=C(/NC1CC1)Sc1ccccc1	6	·	1	0.41	i
CC(C)(C)c1cc(NCc2ccccn2)n2ncc(-c3ccc(Cl)cc3)c2n1	5	·	1	-0.91	·
CCOc1cc(C(N)=O)cc(Br)c1OC	-5	12	4.9*	·	i
C=CCn1c(C)c(C(C)=O)c(N2CCN(C(c3ccccc3)c3ccccc3)CC2)nc1=S	1	36	-1	-0.18	i
COc1ccc(C(=O)Cn2c(C)nc([N+](=O)[O-])c2Br)cc1	-2	·	0	-0.94	·
CC(C)S(=O)(=O)N1CCCC(C(=O)c2cccc(Cl)c2)C1 (centres undefined)	3	·	0	0.04	i
CN1CCN(C(=O)c2cc3c(C(F)(F)F)nn(C)c3s2)CC1	-5	57	0	-0.51	i
COc1ccc(-c2[nH]ncc2/C=N\NS(=O)(=O)c2ccc(Cl)cc2)cc1	-1	6	0	-0.16	i
c1ccc(CN2CCC(Nc3nc(-c4cccs4)nc4ccccc34)CC2)cc1	3	·	-1	-2.5	+
COc1ccc(CN(C2CCCC2)S(=O)(=O)c2ccc(-n3cnnn3)cc2)cc1	-6	83*	-1	-0.17	i
Cc1nc2cc(N3CCCCC3)c(NC(=O)c3ccncc3)cc2c(=O)n1Cc1ccc(Cl)cc1	-41	·	-1	·	+
Cc1ccc([N+](=O)[O-])cc1NC(=O)c1cccs1	-1	·	0	3.2*	i
CN1N=C(C(C)(C)C)CC1=O	-5	·	3.4*	0.04	·
CC(=O)/C=C1/SC(CC(=O)O)C(=O)N1c1ccccc1 (centres undefined)	1	-175	0	0.14	i
NS(=O)(=O)c1ccc(CCNC(=O)c2ccc3ccccc3n2)cc1	1	·	1	0.21	i
O=C(O)COc1ccccc1/C=N/NC(=O)CN1CCN(S(=O)(=O)c2ccc(Br)cc2)CC1	4	·	1	-0.32	·
CCCCN(CC)CCCNC(=S)Nc1ccc2nc(N3CCN(CC)CC3)cc(C)c2c1	2	·	-1	-0.19	+
SMILES	eIF4E 4G PPI	Insulin prom inh	PERK inh	Ins promoter up	Autophagy mod
CC(C)c1csc(CN2CCC(CO)(Cc3cccc(F)c3)CC2)n1	3	·	0	0.82	i
COc1ccc(C(=O)NNC2=Nc3cccc4cccc2c34)cc1	1	-40	1	-0.15	+
CCOC(=O)c1c(C)noc1-c1ccc(Br)o1	0	·	4.6*	-0.43	·
COc1ccc([N+](=O)[O-])cc1NC(=O)COC(=O)c1ccccc1O	-2	·	2	-0.91	·
Cc1ccc(NS(=O)(=O)c2ccccc2Cl)c2c1CC(C)(C)O2	-4	-10	-1	-0.25	i
COc1ccc(Nc2ncccc2C(=O)Nc2ccccc2)cc1	8	50	-2	1.1	+
CCCCCCCCn1ccc(=N)cc1	-4	·	0	0.82	·
Cn1c(=O)c2c(nc(NCC3CCCO3)n2Cc2ccccc2)n(C)c1=O (centres undefined)	0	81*	0	-0.68	i
O=c1c(C(c2ccccc2)c2c(O)sc3ccccc3c2=O)c(O)sc2ccccc12	19	80*	2	·	i
N#Cc1c(-n2cccc2/C=N/O)sc2c1CCCC2	4	71*	0	-0.15	i
COc1ccc(-c2c(C)oc3c(CN4CCN(C)CC4)c(O)ccc3c2=O)cc1	0	·	-1	1.4	+
CCSC(=Nc1ccccc1)Nc1ccccc1	0	·	0	-0.26	i
COc1ccc(C2SCC(C(=O)NCc3ccc(F)cc3)N2C(C)=O)cc1 (centres undefined)	3	·	1	1.4	i
Nc1nnc(-c2cc3c(ccc4ccccc43)oc2=O)s1	19	·	0	8.8*	i
C/C(Cc1ccccc1)=N\NC(=O)CNC(=O)c1ccc(Cl)cc1Cl	-3	·	-1	0.12	·
Cc1cccc(OCCn2c(NC(=O)c3ccco3)nc3ccccc32)c1	1	5	-1	-1.1	+
COc1ccc(C(=O)C2CCCN(C(=O)c3noc4c3CCCC4)C2)c(C)c1 (centres undefined)	-2	·	-1	0.69	i
O=C1CSC(c2ccc(F)cc2)N1c1nnc(C23CC4CC(CC(C4)C2)C3)s1 (centres undefined)	3	-38	0	·	i
O=C(NCC(c1ccco1)N1CCCC1)c1ccccc1F (centres undefined)	2	-35	1	-0.15	i
CCCCCC(=O)NC(NC(=S)NC1CCS(=O)(=O)C1)C(Cl)(Cl)Cl (centres undefined)	40*	29	1	0.18	i
CC(C)C(NC(=O)c1cccnc1)C(=O)O (centres undefined)	-2	·	0	·	i
N/C(=N\N=C\c1ccc([N+](=O)[O-])cc1)c1nonc1N	-10	·	3.4*	0.13	·
Cn1nc(OCC(=O)O)cc1C(F)(F)F	-3	·	3.0*	0.31	·
CCCCCCCCCCCC(=O)NC(C(=O)OCC)C(O)c1cccc([N+](=O)[O-])c1 (centres undefined)	-6	-23	0	·	i
O=C(Cn1cnc2c(nnn2Cc2ccccc2F)c1=O)NCC1CCCO1 (centres undefined)	3	-44	2	0.33	+
CCOC(=O)c1c(NC(C)=O)sc2c(OCC(O)CNC(C)(C)C)c(Br)ccc12 (centres undefined)	5	·	-1	1.4	+
Cn1nc(-c2ccc(Cl)cc2)c2cc(C(=O)NCC3CCCO3)sc21 (centres undefined)	4	·	0	0.38	i
